Source: PubChem BioAssay (National Center for Advancing Translational Sciences (NCATS))
Shown are actives, neighbours in structure and some others; about 8.1% of the full set was active somewhere.
KB-3-1 cytotox = kills parental KB-3-1 adenocarcinoma cells. KB-3-1 viability, CellTiter-Glo ATP luminescence, 72 h. Potency, µM (highest dose often 46.1 µM), most hits filed as cytotoxic. 400,000 compounds, 1.4% hits; further: on the % scale 0 is the no-effect control and ±100 the full control effect; nearly all actives have a fitted effect of over 60% in size
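Cells are dispensed, compounds pinned in, plates held at 37 °C for 72 h, then CellTiter-Glo is added and luminescence read after 10 minutes. Cell line: parental KB-3-1 in phenol-red-free DMEM, 10% FBS.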
SW480 rerep = DNA re-replication induction in SW480 cells. 340,000 compounds, 1.8% hits. Potency, µM (titrated, usually from 46.1 µM), for inactives: top-dose re-replication activation, actives largely listed as activators. AID 624297. SW480 DNA re-replication, Hoechst DNA content imaging, 48 h; further: % of control where 0% means no effect; nearly all actives have a fitted effect of over 55% in size
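Hoechst fluorescence of nuclei (405 nm excitation, 500-530 nm emission) measured by plate-scanning imager after 48 hr compound exposure at 37 C; re-replication scored as increased number of nuclei with elevated intensity.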
MCF10A rereplic = induces DNA re-replication in MCF 10a normal breast cells | 350,000 compounds, 2.9% hits | MCF 10A DNA re-replication, Hoechst nuclear intensity, 48 h | Potency, µM (series often up to 46.1 µM), without a hit: at the highest dose activity, positive = re-replication, most hits filed as activators; further: % of control where 0% means no effect; nearly all actives have a fitted effect of over 50% in size
KB-V1 cytotox = kills drug-selected multidrug resistant KB-V1 cells; 400,000 compounds, 3.4% hits; KB-V1 MDR cells viability, CellTiter-Glo, 72 h; Potency, µM (doses to about 46.1 µM), actives largely listed as cytotoxic; further: on the % scale 0 is the no-effect control and ±100 the full control effect; nearly all actives have a fitted effect of over 60% in size
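Luminescent ATP read-out (CellTiter-Glo, 10 min) measures survival of drug-selected KB-V1 MDR cells after 72 h, 37 degrees C compound exposure. Medium: phenol-red-free DMEM, 10% FBS. Values from fitted concentration-response curves.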
ELG1 repair inh = inhibitors of ELG1-dependent DNA repair in HEK293T cells; HEK293T ELG1-luciferase reporter, luminescence, 16 h; DNA damage induced by 5-fluorouridine; Potency, µM (titrated, usually from 46.1 µM), for the others: top-dose activity change, negative = inhibition, actives largely listed as inhibitors; 330,000 compounds, 2.3% hits; AID 504467; further: on the % scale 0 is the no-effect control and ±100 the full control effect; nearly all actives have a fitted effect of over 55% in size
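Quantitative HTS, concentration-response format. 2,000 cells/well co-treated with 5-fluorouridine and compound, 16 hr in 5% CO2 at 37 °C; ONE-Glo luminescence read after 30 min.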
Active calls of the source: *; i = inactive; ? = inconclusive; · = no result shown; [ ] = another dose, or the depositor's remark. The call rests on the fitted dose curve; in most records, active means well fitted curve in the direction sought with a large enough effect; inconclusive means small, poorly fitted or top-dose-only effect, or another doubt; inactive means no such curve, though single readings can be large; an effect the other way counts as inactive or inconclusive. Potency means the concentration at half of the fitted maximal effect.

SMILES	KB-3-1 cytotox	SW480 rerep	MCF10A rereplic	KB-V1 cytotox	ELG1 repair inh
COc1cccc(NC(=S)N2CCCN(Cc3ccc(F)cc3)C2)c1	i	3%	25%	i	0%
COc1ccc(CN2CCN(c3ccc(F)cc3)CC2)c(OC)c1OC	?	?	-5%	8.2µM*	4%
COC(=O)c1ccc(COc2ccc3c4c(c(=O)oc3c2)CCC4)o1	i	0%	6%	i	23%
Cc1cccc(-n2c(C)cc(/C=C3\NC(=O)NC3=O)c2C)c1	i	?	16µM*	?	?
CC1CC(C)(C)NC(=S)N1CCCC(=O)N1CCN(c2ccccc2F)CC1 (configuration not stated)	i	0%	0%	i	-5%
NC(=S)N/N=C/c1ccccc1[N+](=O)[O-]	i	2%	-5%	?	0%
COc1ccccc1-c1c(-c2ccc(OCC(=O)NN)cc2O)n[nH]c1C(F)(F)F	i	13%	?	i	-27%
Cc1ccc(OCCSc2nc3ccccc3n2CC(=O)N2CCCCC2)c(C)c1	?	·	·	12µM*	·
C=C(C)c1cccc(C(C)(C)NC(=O)N2CCN(CC)CC2)c1	i	-11%	3%	i	0%
COc1ccc(OCCCCN(C)Cc2ccccc2)cc1	i	3%	?	i	0%
CC1(C(=O)Nc2ccc3c(c2)OCO3)CCN1C(=O)Cc1ccc(-c2ccccc2)cc1 (configuration not stated)	12µM*	·	·	3.3µM*	·
CC1C(=O)N(Cc2cn(CC3CCCCC3)nn2)CCS(=O)(=O)N1Cc1ccc(-c2ccc(Cl)cc2)cc1 (configuration not stated)	?	·	·	18µM*	·
COC(C[C@@H](O)CC(=O)COCc1ccccc1)OC	i	-10%	15%	i	0%
N=c1c2c(n(Cc3ccc([N+](=O)[O-])cc3)c3c1CCC3)CCCC2	i	-18%	0%[9.22 µM]	i	8.2µM*
COc1cc(/C=C/c2cc[n+](C)cc2)ccc1OCC(=O)Nc1ccccc1	i	18µM*	7%	?	?
CN(C)c1ccc(/C=C/c2nc3ccccc3c(=O)[nH]2)cc1	i	16%	2%	i	?
Cc1cc(C)n2nc(SCC3COc4ccccc4O3)nc2n1 (configuration not stated)	i	5%	0%	23µM*	?
COc1ccc(C(=O)N2CCN(Cc3ccccc3)CC2)cc1[N+](=O)[O-]	i	-6%	0%	i	?
COc1cc(C(=O)Nc2cccc(-n3cnnn3)c2)cc(Cl)c1OC	i	4%	2%	i	?
COc1cc2c(cc1OC)C(c1cccc(C)c1)CC(=O)N2 (configuration not stated)	i	4.1µM*	-6%	i	7%
COc1ccc2c(c1)C(=O)N1[C@H]3c4cc(C)ccc4OC[C@@H]3[C@H](c3ccccc3)[C@]1(C)C(=O)N2	?	?	15µM*	?	?
COc1ccc(-c2nn(-c3ccccc3)cc2C(=O)NCCCn2ccnc2)cc1	i	4%	?	i	-18%
COc1ccc(COc2cc(-c3cccc(OC)c3)nc3ccc(NC(=O)c4ccc(Cl)cc4)cc23)cc1	?	23µM*	26µM*	i	?
COc1cccc(CNc2nc3cc(-c4ccsc4)sc3c(=O)n2C)c1OC	9.2µM*	·	·	2.6µM*	·
Cc1cc(NC(=O)c2ccc(-c3ccccc3[N+](=O)[O-])o2)no1	i	-3%	1%	i	15%
CNC(=S)NN=C(C)CCCC(C)=NNC(=S)NC	?	0.41µM*	1%	i	·
N/C(=N\OC(=O)/C=C/c1ccc(Br)cc1)c1ccccn1	i	?	21%	i	?
CC(OC(=O)c1cccc(S(=O)(=O)Nc2cccc(C(F)(F)F)c2)c1)C(=O)Nc1ccc2c(c1)OCCO2 (configuration not stated)	?	8%	?	15µM*	?
